Experimental data taken from PubChem BioAssay AID504339 (National Center for Advancing Translational Sciences (NCATS), 2011).
Out of some 390,000 compounds screened, about 17,000 (4.4%) were called active. Not shown: some 8% with an inconclusive outcome. The list comes from a sample in which actives are over-represented; it also holds similar structures and randomly drawn compounds. Unmarked numbers belong to inactive results. Calls follow the shape of the dose curve; as a rule, active = well fitted inhibition curve with a large enough effect; inconclusive = small, poorly fitted or top-dose-only effect; inactive = no such curve, though single readings can be large or run the other way.

target: Lysine-specific demethylase 4A (Homo sapiens) (UniProt O75164); experiment: qHTS Assay for Inhibitors of JMJD2A-Tudor Domain; details: AlphaScreen JMJD2A-Tudor / H3K4me3 peptide binding; series mostly up to 114 µM; activity change, negative = inhibition: at the top concentration; also: nearly all actives have a fitted effect of over 50% in size
Sequence (O75164 whole entry, looked up, the tested form may be a part): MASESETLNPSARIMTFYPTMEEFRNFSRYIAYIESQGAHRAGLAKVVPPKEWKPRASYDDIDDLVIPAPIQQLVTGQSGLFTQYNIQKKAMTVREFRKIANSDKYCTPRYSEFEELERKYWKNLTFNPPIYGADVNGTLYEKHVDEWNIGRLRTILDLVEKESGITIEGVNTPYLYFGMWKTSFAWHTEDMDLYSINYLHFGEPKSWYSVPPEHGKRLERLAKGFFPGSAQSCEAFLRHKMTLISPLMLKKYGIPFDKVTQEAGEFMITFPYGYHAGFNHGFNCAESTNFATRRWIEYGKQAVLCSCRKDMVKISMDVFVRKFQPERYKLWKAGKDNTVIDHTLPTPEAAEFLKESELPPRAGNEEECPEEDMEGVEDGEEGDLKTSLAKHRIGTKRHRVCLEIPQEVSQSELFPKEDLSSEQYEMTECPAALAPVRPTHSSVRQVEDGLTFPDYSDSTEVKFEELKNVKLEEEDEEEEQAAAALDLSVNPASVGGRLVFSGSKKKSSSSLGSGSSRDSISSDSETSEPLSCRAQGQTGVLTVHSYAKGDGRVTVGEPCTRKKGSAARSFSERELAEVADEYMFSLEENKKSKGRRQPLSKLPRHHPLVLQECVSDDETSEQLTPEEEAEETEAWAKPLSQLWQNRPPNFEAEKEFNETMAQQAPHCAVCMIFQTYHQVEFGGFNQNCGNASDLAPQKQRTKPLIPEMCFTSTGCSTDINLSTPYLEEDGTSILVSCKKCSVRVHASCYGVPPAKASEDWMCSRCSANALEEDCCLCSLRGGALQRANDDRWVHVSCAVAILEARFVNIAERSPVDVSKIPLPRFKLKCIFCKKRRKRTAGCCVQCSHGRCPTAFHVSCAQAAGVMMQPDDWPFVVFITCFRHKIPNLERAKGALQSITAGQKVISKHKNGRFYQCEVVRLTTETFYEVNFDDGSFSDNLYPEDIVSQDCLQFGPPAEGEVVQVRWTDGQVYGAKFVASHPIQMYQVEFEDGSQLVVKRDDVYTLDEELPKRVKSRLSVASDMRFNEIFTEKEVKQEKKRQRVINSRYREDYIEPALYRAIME
% is scaled to controls: 0 for no effect and ±100 for the full control effect; potency is read from the fitted curve at half-maximal effect.

| SMILES | activity change, negative = inhibition | Potency |
| --- | --- | --- |
| COc1ccccc1-n1c(-c2cc(-c3ccco3)[nH]n2)n[nH]c1=S | – | 15.8 µM (active) |
| COc1ccc(C(CCN2CCOCC2)c2c(OC)cc(OC)c3c2OC(=O)CC3c2ccc(OC)cc2)cc1 (stereo not given) | – | 35.5 µM (active) |
| COc1ccccc1OCCCCCCN1CCN(C)CC1 | -32.2% | – |
| COc1cc(C2CC(=O)Oc3cc(OC)c(OC)c(OC)c32)cc(OC)c1OC (stereo not given) | -11.6% | – |
| O=C(CSc1nc2ccccc2nc1Cc1ccccc1)N1CCCCC1 | 8.77% | – |
| Cc1cc(C)n(CC(O)CN(c2ccccc2)S(=O)(=O)c2ccc3ccccc3c2)n1 (stereo not given) | -14.1% | – |
| COc1ccc(CCNC(=O)COC(=O)c2cc(=O)c3ccccc3o2)cc1 | 5.23% | – |
| Oc1ccccc1-c1nc2ccc(Cl)cn2c1Nc1ccc2c(c1)OCCO2 | -10.3% | – |
| Cc1ccc(OC(=O)CSc2nnc(-c3cccs3)o2)cc1 | -19.9% | – |
| O=C(CN1C(=O)COc2ccccc21)Nc1ccc(F)cc1 | – | 50.1 µM (active) |
| COc1ccc(C2Nc3cccc(OC)c3C(=O)N2Cc2ccccc2)cc1COc1ccc(NC(C)=O)cc1 (stereo not given) | – | 56.2 µM (active) |
| Fc1ccc(CSc2nc(NCc3ccccc3)c3ccccc3n2)cc1 | 23.7% | – |
| CCOc1cccc(/C=N/NC(=S)NCCN2CCOCC2)c1O | – | 56.2 µM (active) |
| CN(CC(=O)NCCc1ccc(F)cc1)CC(=O)Nc1ccc(F)c(F)c1F | -4.83% | – |
| Cc1ccc(C(=O)Nc2c(C(=O)NC(C)(C)C)oc3ccccc23)cc1 | 6.8% | – |
| CCN(CC)CCNC(=O)c1cc2c(=O)oc3ccc(C)cc3c2s1 | 5.72% | – |
| COc1cccc(OCC(O)CNC(=O)c2oc3c(C)c(C)ccc3c2C)c1 (stereo not given) | -29.9% | – |
| O=C(NCc1ccccc1Cl)C1=Cc2cc(Br)ccc2OC1 | 1.6% | – |
| CC(=O)Nc1ccc(NC(=O)CCCc2nc(-c3ccc(C(C)(C)C)cc3)no2)cc1 | -15.6% | – |
| COCCNC(=S)Nc1cc(S(=O)(=O)N2CCOCC2)ccc1N1CCCCC1 | – | 79.4 µM (active) |
| CCOC(=O)c1ccc(NC(=S)N2CCCC2)cc1 | -7.88% | – |
| Cc1cccc(NC(=O)CSc2nc3c(oc4ccccc43)c(=O)n2-c2ccc(F)cc2)c1 | -0.727% | – |
| CCOC(=O)C1CCN(Cc2ccc(-c3ccccc3)cc2)CC1 | – | 17.8 µM (active) |
| Brc1ccc(OCCn2ccnc2)cc1 | -22.5% | – |
| COc1ccc(CN2CCC(=O)c3ccccc3S2(=O)=O)cc1 | -16.6% | – |

| SMILES | activity change, negative = inhibition | Potency |
| --- | --- | --- |
| CCN(CC)C(=O)CSc1nc2cc3c(cc2c(=O)n1CCCC(=O)NCc1ccc2c(c1)OCO2)OCO3 | -12.7% | – |
| CCN(CC)CCOc1ccc2c(c1)C(=NNC(=O)c1ccccn1)c1cc(OCCN(CC)CC)ccc1-2 | – | 25.1 µM (active) |
| COc1ccnc(Oc2ccccc2)c1-c1ncn[nH]1 | -8.7% | – |
| COc1ccc(-c2nnc(SCC(=O)Nc3ccc(C(C)C)cc3)nc2-c2ccc(OC)c(OC)c2)cc1OC | -8% | – |
| COc1ccccc1C(=O)N1CCN=C1SCc1cccnc1 | 0.331% | – |
| CC(=O)Nc1ccc(S(=O)(=O)N2CCN(c3ccccc3)CC2)cc1 | -21.8% | – |
| O=C(CN1C(=O)c2cccc3cccc(c23)C1=O)N1CCCCC1 | -7.05% | – |
| CCc1ccc2ncc3c(-c4ccc(C)cc4)nn(CC(=O)NCc4ccccc4)c3c2c1 | -23.7% | – |
| CCOc1ccc(NC(=O)Cn2cc(C(=O)c3ccc(C)cc3)c(=O)c3cc4c(cc32)OCCO4)cc1 | -20.5% | – |
| COc1ccc(CN2CCNC(=O)C2CC(=O)N(C)Cc2ccccn2)cc1OC (stereo not given) | – | 14.1 µM (active) |
| COc1ccc(-c2nn(CC(=O)Nc3ccccc3F)c3c2cnc2ccc(F)cc23)cc1 | -7.67% | – |
| Cc1cc(NC(=O)CCC(=O)N(CC(=O)NCC2CCCO2)c2ccccc2C)no1 (stereo not given) | 2.52% | – |
| Cc1ccc(OCCSc2nc(-c3cccs3)nc3cc(=O)[nH]n23)cc1Cl | -29.2% | – |
| CCOc1ccc(S(=O)(=O)c2cn(Cc3ccccc3)c3ccc(OCC)cc3c2=O)cc1 | -4.3% | – |
| O=C(CSc1nc2c(c(=O)[nH]1)CN(Cc1ccc(F)cc1)CC2)Nc1ccccc1Cl | -12.3% | – |
| CCc1ccccc1NC(=O)Cn1c(=O)n(-c2cccc(C)c2)c(=O)c2c1c1cc(OC)ccc1n2C | 7.93% | – |
| CCOC(=O)C1CCN(C(c2ccc(F)cc2)c2sc3nc(-c4ccco4)nn3c2O)CC1 (stereo not given) | 0% | – |
| C[C@@H](NC(=O)c1nc[nH]c1C(=O)N1CCN(C(=O)OC(C)(C)C)CC1)c1ccccc1 | – | 79.4 µM (active) |
| Cc1cccc(C(C)C)c1NC(=O)C(NS(=O)(=O)c1cccc2nsnc12)c1ccccc1 (stereo not given) | -31.7% | – |
| CCOC(=O)C1(CCOc2ccccc2)CCN(Cc2ccc(C#CCCO)cc2)CC1 | -15.1% | – |
| Cc1ccccc1CNC(=O)c1cccc(NC(=O)c2nsc3ccccc23)c1 | -2.6% | – |
| CCOC(=O)c1c(NC(=O)c2cc(CC)on2)sc(C(C)=O)c1C | 4.78% | – |
| COC(=O)CN1C(=O)CSc2ccc(S(=O)(=O)Nc3cc(C)ccc3C)cc21 | -13.4% | – |
| COC1=CC(=O)OC(c2ccc(OC)cc2)C1 (stereo not given) | -7.59% | – |
| CCCN(CCC)S(=O)(=O)c1ccc(C(=O)Nc2sc3c(c2C(=O)OC)CCN(CC)C3)cc1 | -9.17% | – |

| SMILES | activity change, negative = inhibition | Potency |
| --- | --- | --- |
| CCCC/S(C)=N/S(=O)(=O)c1ccc(C)cc1 (stereo not given) | -1.74% | – |
| COc1ccc(-c2cc(-c3ccccc3)nc3c2COc2ccc(Cl)cc2-3)cc1 | 7.09% | – |
| CC1CCN(CC(=O)Nc2nccs2)CC1 | -12.3% | – |
| COc1cccc(CNC(=O)Cn2ncn3c(cc4ccccc43)c2=O)c1 | -13.5% | – |
| Cc1cc2oc(C(=O)N(Cc3ccc(Cl)cc3)Cc3ccco3)c(C)c2cc1Cl | -4.86% | – |
| CCn1c(=S)[nH]c2cc(S(=O)(=O)N3CCOCC3)ccc21 | – | 17.8 µM (active) |
| COc1ccc(C(=O)CCc2ccccc2O)c(OC)c1 | -12.3% | – |
| COc1ccc(CNc2nc(-c3ccccc3)nn2C(=O)c2ccccc2OC)cc1 | 10.7% | – |
| COc1ccc(C2C(C#N)=C(N)Oc3n[nH]c(C)c32)cc1CN1CCN(c2ccc(F)cc2)CC1 (stereo not given) | – | 44.7 µM (active) |
| CC(/C=N/NC(=O)c1cc(-c2ccc3ccccc3c2)n[nH]1)=C\c1ccco1 | -32.6% | – |
| OCCN(Cc1ccccc1)Cc1ccc(Cl)cc1 | – | 10 µM (active) |
| COc1ccc(-c2noc(CSc3nc4ccc(C)cc4[nH]3)n2)cc1 | -16% | – |
| COC(=O)c1scc(-c2ccccc2)c1S(=O)(=O)Nc1ccccc1 | -4.81% | – |
| CCCc1cc(=O)n2[nH]c(NCc3ccc(CC)cc3)nc2n1 | -20.5% | – |
| CCOC(=O)COc1nc(C)cc(C(F)(F)F)c1C#N | -18.1% | – |
| C=CCn1c(CCc2ccc(OC(C)C)cc2)n[nH]c1=S | -56.8% | – |
| COc1ccc(NC(=O)CN(C)C(=O)c2cc(-c3ccc(C)o3)nc3ccccc23)cc1 | – | 89.1 µM (active) |
| Cc1cc(C(F)(F)F)nc(SCC(=O)Nc2nccs2)n1 | -8.22% | – |
| Cc1ccccc1NC(=O)Cn1c(=O)n(CC2CCC(C(=O)NCCc3ccccc3)CC2)c(=O)c2ccccc21 (stereo not given) | 0.343% | – |
| CCOc1ccc(NC(=O)CCc2c(C)nn(-c3ccc(N4CCCC4)nn3)c2C)cc1 | -22.7% | – |
| O=C(CSc1nc(Nc2ccc(F)c(F)c2)c2ccccc2n1)c1ccc(Cl)cc1 | -15.7% | – |
| Cc1ccc(C(=O)Nc2ccc(C)c(S(=O)(=O)N(C)C)c2)s1 | -9.67% | – |
| COc1cc(OC)c2c(C)cc(=O)oc2c1C(CCN1CCCCC1)c1ccc(N(C)C)cc1 (stereo not given) | – | 39.8 µM (active) |
| CC(C)c1ccc(Cn2c(COc3ccccc3)nc3ccccc32)cc1 | 38.1% | – |
| CCOc1ccc(OCC)c(NS(=O)(=O)c2ccc3[nH]c(=O)ccc3c2)c1 | -14.2% | – |

| SMILES | activity change, negative = inhibition | Potency |
| --- | --- | --- |
| NC(=O)C1CCN(C2OC(=O)c3ccccc32)CC1 (stereo not given) | -12.3% | – |
| CCN(C(=O)Cn1cnc2sc(C)c(S(=O)(=O)N3CCN(c4ncccn4)CC3)c2c1=O)c1ccccc1F | -6.14% | – |
| CCOC(=O)C1=C(CN2CCCCCC2)NC(=O)NC1c1cccc([N+](=O)[O-])c1 (stereo not given) | -17.5% | – |
| COc1ccc(-c2nc(CN3CCC(C(=O)NCc4ccccc4)CC3)c(C)o2)cc1OC | -5.72% | – |
| Cc1ccccc1Nc1nc(N)nc(CSc2ccccc2)n1 | -23.1% | – |
| CCOc1cccc(CC(=O)N2CCc3c([nH]c4ccccc34)C2c2ccc(OC)cc2)c1OCC (stereo not given) | -31.5% | – |
| COc1ccc(-c2nc(Cn3c(=O)cc(C)c4c(C)nn(-c5ccccc5)c43)c(C)o2)cc1OC | -13% | – |
| CC1=C(C(N)=O)C(c2ccc3c(c2)OCO3)n2nc(-c3cccc(C)c3)nc2N1 (stereo not given) | -10.1% | – |
| COc1cc(OC)c2ccc(=O)oc2c1C(CCN1CCN(c2ccccc2)CC1)c1ccc2c(c1)OCO2 (stereo not given) | – | 17.8 µM (active) |
| COC(=O)c1ccccc1NC(=O)Cn1c(=O)cc(C)c2c(C)nn(-c3cccc(Cl)c3C)c21 | -9.33% | – |
| COC(=O)c1ccc(COc2ccc(/C=C/C(=O)c3ccc(OC)c(CSCC(=O)O)c3)cc2OC)cc1 | – | 50.1 µM (active) |
| CC(=O)Nc1cc(C(=O)NCc2ccc(F)cc2Cl)ccc1Sc1ccc(Cl)cc1 | -17.1% | – |
| CCOC(=O)c1c(C)n(S(=O)(=O)c2ccc(C)cc2C)c2ccc(NS(=O)(=O)c3ccc(C)cc3C)cc12 | -31% | – |
| CCOC(=O)c1cnc(SCC(=O)NCc2ccco2)nc1N | -19.4% | – |
| Cc1ccc(Nc2cc(C)nc3c(C)ccc([N+](=O)[O-])c23)cc1 | – | 35.5 µM (active) |
| COc1ccccc1C1C(C(=O)N2CCCCC2)=C(C)Nc2nc3ccccc3n21 (stereo not given) | -17.1% | – |
| Cc1ccc2c(c1)-c1c(cnn1CC(=O)Nc1ccccc1C#N)CO2 | -9.82% | – |
| Cn1c(=O)n(Cc2c(F)cccc2Cl)c(=O)c2c1nc1n2CCN1c1ccc(F)cc1 | -7.24% | – |
| CC(C)CC(=O)N1CCN(Cc2cccc(Cl)c2)CC1 | – | 44.7 µM (active) |
| CCOc1ccccc1/C=N/NC(=O)CNC(=O)COc1ccccc1 | -34.1% | – |
| CC(=O)Nc1ccc(NS(=O)(=O)c2ccc3c(c2)NC(=O)CC(=O)N3)cc1 | -12.2% | – |
| O=S(=O)(c1cccs1)N1CCN(Cc2ccccc2)CC1 | -5.93% | – |
| CSc1ccc(C2C(C(=O)Nc3ccccc3)=C(C)Nc3nc4ccccc4n32)cc1 (stereo not given) | -12.3% | – |
| C=CCn1c(-c2ccccc2OCC)n[nH]c1=S | – | 4.47 µM (active) |
| CCOC(=O)c1cc(-c2ccc(OC)c(S(=O)(=O)Nc3ccc(OC)cc3OC)c2)on1 | -13% | – |
